# Most compounds without a hit are left out; they make up all but 19% or so of the library.
# DT40 TDP1 CPT – growth inhibition of DT40 Tdp1-/-;hTDP1 cells with camptothecin (screen for TDP1 inhibitors). chicken DT40 Tdp1-/-;hTDP1 cells + 20 nM CPT, ATP luminescence, 48 h. hit rate 12% among 420,000. Potency, µM (top dose mostly 46.2 µM), inactives show at the highest dose activity change, negative = growth inhibition, usual class: inhibitors; note: potency is the fitted concentration of half-maximal effect; nearly all actives have a fitted effect of over 55% in size
#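 Cell growth measured by CellTiter-Glo luminescence after a minimum 48 h, 37 C compound exposure with 20 nM CPT in Tdp1-knockout DT40 cells stably expressing hTDP1, seeded 400/well; qHTS titration format.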
# HT1080-NT tox – kills 2HG-producing HT-1080-NT fibrosarcoma cells. HT-1080-NT fibrosarcoma viability, CellTiter-Glo ATP luminescence, 48 h. Potency, µM (highest dose often 46.1 µM), without a hit: at the highest dose activity, negative = less viability, actives largely listed as cytotoxic. hit rate 1.6% among 360,000. AID 686970;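 note: NT is the 2HG producing partner of a matched IDH1 knockdown line; potency is the fitted concentration of half-maximal effect; 0% = DMSO-treated cells and -100% = media-only wells without cells; nearly all actives have a fitted effect of over 55% in size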
#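 HT-1080-NT; 750 cells/well; 5% FBS RPMI; 48 h compound, 37 degrees C; CellTiter-Glo luminescence; curve fitting and curve-class assignment.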
# ELG1 repair inh – ELG1-dependent DNA repair inhibition | HEK293T ELG1-luciferase reporter, luminescence, 16 h; DNA damage induced by 5-fluorouridine | Potency, µM (doses to about 46.1 µM), without a hit: at the top dose activity change, negative = inhibition, usual class: inhibitors | hit rate 2.3% among 330,000; note: potency is the fitted concentration of half-maximal effect; nearly all actives have a fitted effect of over 55% in size
#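 HEK293T cells expressing luciferase-tagged ELG1 (2,000/well) received 5-Fluorouridine plus compound or DMSO for 16 hr at 37 °C. Luciferase was read by ONE-Glo luminescence after 30 min at room temperature.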
# DT40 TDP1 no CPT – qHTS for Inhibitors of human tyrosyl-DNA phosphodiesterase 1 (TDP1): qHTS in cells in absence of CPT | DT40 Tdp1-/- hTDP1 cells, no CPT, ATP luminescence, 48 h | Potency, µM (highest dose often 46.2 µM), for inactives: at the top dose activity change, negative = growth inhibition, most hits filed as inhibitors | hit rate 15% among 420,000; note: potency is the fitted concentration of half-maximal effect; nearly all actives have a fitted effect of over 55% in size
#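 Compound effects on proliferation are scored in DT40 Tdp1-/-;hTDP1 cells in the absence of CPT. ATP levels (CellTiter-Glo luminescence) are recorded after a ≥48 hr, 37 °C incubation.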
# HT1080 IDH1KD tx – toxicity to HT-1080 IDH1 knockdown cells (counter line); Potency, µM (doses to about 46.1 µM), inactives show top-dose activity, negative = toxicity, actives largely listed as cytotoxic; HT-1080 IDH1 knockdown viability, ATP luminescence, 48 h; hit rate 2% among 360,000;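 note: potency is the fitted concentration of half-maximal effect; 0% = DMSO wells and -100% = cell-free medium wells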
#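 HT-1080-IDH1KD cells (IDH1 knocked down), 750/well in RPMI with 5% FBS, treated with compound 48 h at 37 degrees C. Viability by CellTiter-Glo luminescence, normalised to DMSO and no-cell wells; concentration-response curves classed.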
# IL-1B inflam inh – inflammasome signaling inhibition, IL-1 beta readout; hit rate 4.7% among 360,000; THP-1 LPS/ATP IL-1B secretion, AlphaLISA, 16 h; stronger effect = lower value; activity change, % at 57.5 µM; in the data active = activity change below about -50%; inconclusive = mostly about -30% to -49%
#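 THP-1 cells pretreated 1 hr with compounds (up to 57.5 uM final), then stimulated with LPS (250 ng/mL final) plus ATP (1.25 mM final); secreted IL-1B measured by AlphaLISA after 16 hr, decreased signal indicating inhibition.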
# * = called active by the depositor; ? = inconclusive; . = not tested or not shown; ! = a repeat was not active. Unless noted, calls come from the whole dose curve; as a rule, active = well fitted curve in the direction sought with a large enough effect; inconclusive = small, poorly fitted or top-dose-only effect, or another doubt; inactive = no such curve, though single readings can be large; an effect the other way counts as inactive or inconclusive. Unless noted, % is set by controls: 0 for no effect and ±100 for the full control effect.
SMILES,DT40 TDP1 CPT,HT1080-NT tox,ELG1 repair inh,DT40 TDP1 no CPT,HT1080 IDH1KD tx,IL-1B inflam inh
COc1ccc(C(=O)N2C[C@H]3C[C@@H](C2)c2cccc(=O)n2C3)cc1OC,20%,14%,-4%,0%,2%,-11
C=CCN=C(SCC(=O)c1ccc(Cl)cc1)c1c(O)n(C)c(=O)n(C)c1=O,?,-29%,?,?,?,-29
CCC(c1nnnn1-c1ccc2c(c1)OCCO2)N1CCC2(CC1)C(=O)NCN2c1ccccc1 (configuration not stated),18µM*,-23%,.,18µM*,-21%,-18
Cc1ccc(-c2cc(-c3ccc(C)cc3)[n+](-c3ccc(C(=O)O)cc3)c(-c3ccc(C)cc3)c2)cc1,-15%,?,13%,-22%,-9%,-9
O=C1/C(=C/c2cc([N+](=O)[O-])ccc2Cl)N2CCC1CC2,18µM*,-2%,19%,16µM*,0%,-19
CSCCC(c1nnnn1Cc1ccccc1)N1CCC(n2c(=O)[nH]c3ccccc32)CC1 (configuration not stated),2.9µM*,?,.,1.8µM*,?,-22
COC(=O)C1=C(c2cc3ccccc3o2)C[C@@H]2CC[C@H]1N2C(=O)NCc1ccccc1,?,-10%,.,.,-11%,-5
C[N+]1(C)C2CC(OC(=O)[C@H](CO)c3ccccc3)CC1C1OC12 (some centres not stated),-9%,12%,.,-1%,-11%,12
COC(=O)C1=C(C)n2nnnc2NC1c1ccc(Cl)cc1 (configuration not stated),?,2%,-9%,-27%,-1%,-6
Fc1ccc(Cn2nnnc2CN2CCC(n3nnc4cc(C(F)(F)F)ccc43)CC2)cc1,18µM*,10%,?,?,-3%,?
CCOC(=O)c1ccc(N=C(CC)c2c(O)n(C)c(=O)n(C)c2=O)cc1,?,-3%,-18%,18µM*,-9%,-1
COc1cc2c3cc1Oc1c(OC)c(OC)cc4c1C(Cc1cccc(c1)Oc1ccc(c(O)c1)CC3N(C)CC2)N(C)CC4 (configuration not stated),2%,.,.,0%,.,.
O=C(Nc1ccccc1)N1CCC2(CC1)CCN(C(=O)Oc1ccccc1)CC2,-20%,.,.,?,.,.
CCOc1cc2c(cc1OCC)-n1cccc1C(c1ccccc1OC)NC2 (configuration not stated),?,-19%,-9%,26µM*,-16%,-85*
COc1ccc(C(=O)C2CCCN(CCc3ccccc3)C2)cc1OC (configuration not stated),?,-20%,.,18µM*,-9%,-3
CC(C)c1ccccc1OCC(=O)N1CCCN(C)CC1,24%,15%,0%,13%,10%,-20
CSc1ccc(C(=O)C2CCCN(Cc3cccnc3)C2)cc1 (configuration not stated),?,?,?,?,-21%,-12
COc1cccc(NC(=O)c2cccn(Cc3ccccc3C)c2=O)c1,?,.,.,26µM*,.,.
O=C(NCc1cccnc1)c1ccc(-c2ccc(F)c(F)c2)c2ccoc12,5.8µM*,?,.,4.6µM*,?,-2
CCN(CC)C(=O)c1ccc(NC(=O)COc2ccccc2F)cc1,-7%,0%,11%,-13%,-2%,-4
CN1CCN(c2cc(N3CCCCCC3)c(F)cc2[N+](=O)[O-])CC1,?,-7%,-3%,29µM*,0%,-56*
COc1ccc(-c2nn(CCC#N)cc2C(=O)Nc2ccccc2)cc1OC,23%,13%,1%,-7%,8%,-5
Cc1ccc(-n2cc(CNC(C)Cc3cnccn3)c(-c3cccc(C)c3)n2)cc1 (configuration not stated),13µM*,?,?,12µM*,?,-76*
O=C(Cc1ccccc1)N1CCN(Cc2ccccc2Cl)CC1,?,1%,-5%,-8%,0%,16
COc1cc(C2c3cc(O)c(OC)cc3CC3C(=O)OCC32)ccc1O (configuration not stated),18%,-2%,.,3%,2%,-1
SMILES,DT40 TDP1 CPT,HT1080-NT tox,ELG1 repair inh,DT40 TDP1 no CPT,HT1080 IDH1KD tx,IL-1B inflam inh
CCCCn1c(-c2nn(C)cc2Cl)n[nH]c1=S,-12%,-9%,-8%,?,-4%,23
CCCCCCCCCOc1ccc2[nH]cc(CCN)c2c1,7.3µM*,.,.,8.2µM*,.,.
COC(=O)C1=C(c2ccc(F)cc2OCc2ccccc2)C[C@@H]2CC[C@H]1N2C(=O)NCc1ccc(F)cc1,?,-18%,?,?,-10%,-19
CN1c2ccccc2C(NCCCCCCC(=O)O)c2ccc(Cl)cc2S1(=O)=O (configuration not stated),6%,.,.,?,.,.
COc1cc2c(cc1OC)CN(c1ccc([N+](=O)[O-])c(C(F)(F)F)c1)CC2,16µM*,?,?,21µM*,?,-51*
C#CCOc1cc(C2C3=C(COC3=O)Nc3cc4c(cc32)OCO4)ccc1OC (configuration not stated),21µM*,-4%,?,-61%,-2%,85
CNc1ccc2oc(C[C@@H]3OC4(CC[C@@H]3C)O[C@H]([C@@H](C)C(=O)c3ccc[nH]3)[C@H](C)C[C@H]4C)nc2c1C(=O)O (some centres not stated),2.3µM*,.,.,4.6µM*,.,.
O=C1c2cccc3cccc(c23)C(=O)N1/N=C/c1c(O)n(-c2ccccc2)c(=O)[nH]c1=O,15%,-19%,-4%,5%,-16%,-11
CCOc1cc2c(cc1OCC)-n1cccc1C(c1c(O)cccc1OC)NC2 (configuration not stated),13µM*,21µM*,?,10µM*,21µM*,-68*
COC(=O)C1=C(c2ccc(S(C)(=O)=O)cc2)C[C@@H]2CC[C@H]1N2C(=O)N1CCOCC1,-2%,-4%,.,7%,-4%,-8

# High-throughput results deposited in PubChem BioAssay by National Center for Advancing Translational Sciences (NCATS).
